# Measured values as given in PubChem BioAssay (NCATS).
# Values without a mark were called inactive. Inconclusive results are not listed. Where a call stands in place of a potency, no number is given. Calls of active or inactive are those of the source. Unless noted, calls follow the shape of the full dose curve.
# Key:
# [1] = target: Alpha-galactosidase (Coffea arabica) (UniProt Q42656); assay: Counterscreen for Glucocerebrosidase Inhibitors: qHTS Assay for Coffee Bean alpha-Galactosidase at pH 4.5 (AID 957; active = well fitted curve in the direction sought with a large enough effect; an effect the other way counts as inactive or inconclusive; also: series mostly up to about 77 µM)
# Chain of Alpha-galactosidase (Coffea arabica) (Q42656 whole entry, looked up): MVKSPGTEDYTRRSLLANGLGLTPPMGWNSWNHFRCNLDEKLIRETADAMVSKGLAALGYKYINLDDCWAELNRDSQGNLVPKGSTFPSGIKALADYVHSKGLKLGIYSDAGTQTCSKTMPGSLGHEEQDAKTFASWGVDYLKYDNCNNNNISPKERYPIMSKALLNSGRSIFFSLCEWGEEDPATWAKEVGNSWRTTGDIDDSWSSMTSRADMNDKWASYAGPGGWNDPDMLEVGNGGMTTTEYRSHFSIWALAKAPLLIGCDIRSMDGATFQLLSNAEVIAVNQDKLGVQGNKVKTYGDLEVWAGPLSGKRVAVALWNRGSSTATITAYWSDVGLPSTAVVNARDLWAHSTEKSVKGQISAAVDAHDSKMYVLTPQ
# Procedure, shortened: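 Green coffee bean enzyme (2 nM final) was incubated with compounds (0.7 nM to 77 uM) and 4-methylumbelliferyl alpha-D-galactopyranoside (80 uM final) in 50 mM citric acid, 0.005% Tween-20, pH 4.5, 20 min at room temperature; AC50 from Hill fits.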
# [2] = Validation screen for inhibitors of Lassa infection (AID 463096)
# [3] = Inducers of the Endoplasmic Reticulum Stress Response (ERSR) in human glioma: Validation (AID 504836; active = well fitted curve in the direction sought with a large enough effect; an effect the other way counts as inactive or inconclusive)
# Procedure, shortened: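 ERSR induction read as luciferase luminescence (Bright-Glo, 10 min at room temperature) in stably transfected human U87-MG glioma cells exposed to compounds for 16 h, using GRP78 as sensor.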
# [4] = qHTS for Inhibitors of the Functional Ribonucleoprotein Complex (vRNP) of Lassa (LASV) Arenavirus: LASV Primary Screen - GLuc reporter signal (AID 1347082; calls by dose curve; tested in HEK293 reporter line; also: series mostly up to about 57 µM; nearly all actives have a fitted effect of over 60% in size)
# [5] = qHTS for Inhibitors of the Functional Ribonucleoprotein Complex (vRNP) of Lassa (LASV) Arenavirus: Viability assay - alamar blue signal for LASV Primary Screen (AID 1347083; calls by dose curve; tested in HEK293 reporter line; also: series mostly up to about 57 µM; nearly all actives have a fitted effect of over 80% in size)
# [6] = qHTS for Inhibitors of the Functional Ribonucleoprotein Complex (vRNP) of Lymphocytic Choriomeningitis Arenaviruses (LCMV): Viability assay - alamar blue signal for LCMV Primary Screen (AID 1347085; calls by dose curve; tested in HEK293 reporter line; also: series mostly up to about 57 µM; nearly all actives have a fitted effect of over 80% in size)
# [7] = target: Nucleoprotein (Lymphocytic choriomeningitis virus (strain Armstrong)) (UniProt P09992); assay: qHTS for Inhibitors of the Functional Ribonucleoprotein Complex (vRNP) of Lymphocytic Choriomeningitis Arenaviruses (LCMV): LCMV Primary Screen - GLuc reporter signal (AID 1347086); also: series mostly up to about 57 µM; nearly all actives have a fitted effect of over 70% in size
# Chain of Nucleoprotein (Lymphocytic choriomeningitis virus (strain Armstrong)) (P09992 whole entry, looked up): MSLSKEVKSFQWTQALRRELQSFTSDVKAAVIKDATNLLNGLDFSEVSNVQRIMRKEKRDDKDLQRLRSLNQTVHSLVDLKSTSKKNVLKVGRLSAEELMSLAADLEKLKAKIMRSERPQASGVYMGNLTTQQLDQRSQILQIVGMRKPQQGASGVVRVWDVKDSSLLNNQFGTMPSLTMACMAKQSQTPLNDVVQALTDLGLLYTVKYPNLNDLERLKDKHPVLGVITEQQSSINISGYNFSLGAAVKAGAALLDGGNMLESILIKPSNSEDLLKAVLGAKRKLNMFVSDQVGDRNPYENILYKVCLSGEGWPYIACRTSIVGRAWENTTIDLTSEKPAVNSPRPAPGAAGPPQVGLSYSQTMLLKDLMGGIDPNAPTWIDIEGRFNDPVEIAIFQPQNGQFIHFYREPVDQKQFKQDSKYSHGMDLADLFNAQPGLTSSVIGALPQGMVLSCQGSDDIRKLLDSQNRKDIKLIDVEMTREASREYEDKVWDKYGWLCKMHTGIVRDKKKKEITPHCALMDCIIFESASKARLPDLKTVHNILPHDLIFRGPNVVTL
# [8] = target: Alpha-galactosidase (Coffea arabica) (UniProt Q42656); assay: Counterscreen for Glucocerebrosidase Inhibitors: qHTS Assay for Coffee Bean alpha-Galactosidase at pH 5.9 (AID 998; active = well fitted curve in the direction sought with a large enough effect; an effect the other way counts as inactive or inconclusive)
# Procedure, shortened: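 Compounds were titrated from 0.7 nM to 77 uM against green coffee bean alpha-galactosidase (2 nM) using 80 uM fluorogenic 4-methylumbelliferyl substrate. After 20 min at room temperature, reactions were stopped at pH 10 and read by fluorescence.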
# [9] = target: Voltage-gated inwardly rectifying potassium channel KCNH2 (Homo sapiens) (UniProt Q12809); assay: qHTS Assay for Small Molecule Inhibitors of the Human hERG Channel Activity (AID 588834; active = well fitted curve in the direction sought with a large enough effect; an effect the other way counts as inactive or inconclusive;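 also: lower thallium flux fluorescence means stronger hERG block; nearly all actives have a fitted effect of over 50% in size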; also: potency is read from the fitted curve at half-maximal effect)
# Chain of Voltage-gated inwardly rectifying potassium channel KCNH2 (Homo sapiens) (Q12809 whole entry, looked up): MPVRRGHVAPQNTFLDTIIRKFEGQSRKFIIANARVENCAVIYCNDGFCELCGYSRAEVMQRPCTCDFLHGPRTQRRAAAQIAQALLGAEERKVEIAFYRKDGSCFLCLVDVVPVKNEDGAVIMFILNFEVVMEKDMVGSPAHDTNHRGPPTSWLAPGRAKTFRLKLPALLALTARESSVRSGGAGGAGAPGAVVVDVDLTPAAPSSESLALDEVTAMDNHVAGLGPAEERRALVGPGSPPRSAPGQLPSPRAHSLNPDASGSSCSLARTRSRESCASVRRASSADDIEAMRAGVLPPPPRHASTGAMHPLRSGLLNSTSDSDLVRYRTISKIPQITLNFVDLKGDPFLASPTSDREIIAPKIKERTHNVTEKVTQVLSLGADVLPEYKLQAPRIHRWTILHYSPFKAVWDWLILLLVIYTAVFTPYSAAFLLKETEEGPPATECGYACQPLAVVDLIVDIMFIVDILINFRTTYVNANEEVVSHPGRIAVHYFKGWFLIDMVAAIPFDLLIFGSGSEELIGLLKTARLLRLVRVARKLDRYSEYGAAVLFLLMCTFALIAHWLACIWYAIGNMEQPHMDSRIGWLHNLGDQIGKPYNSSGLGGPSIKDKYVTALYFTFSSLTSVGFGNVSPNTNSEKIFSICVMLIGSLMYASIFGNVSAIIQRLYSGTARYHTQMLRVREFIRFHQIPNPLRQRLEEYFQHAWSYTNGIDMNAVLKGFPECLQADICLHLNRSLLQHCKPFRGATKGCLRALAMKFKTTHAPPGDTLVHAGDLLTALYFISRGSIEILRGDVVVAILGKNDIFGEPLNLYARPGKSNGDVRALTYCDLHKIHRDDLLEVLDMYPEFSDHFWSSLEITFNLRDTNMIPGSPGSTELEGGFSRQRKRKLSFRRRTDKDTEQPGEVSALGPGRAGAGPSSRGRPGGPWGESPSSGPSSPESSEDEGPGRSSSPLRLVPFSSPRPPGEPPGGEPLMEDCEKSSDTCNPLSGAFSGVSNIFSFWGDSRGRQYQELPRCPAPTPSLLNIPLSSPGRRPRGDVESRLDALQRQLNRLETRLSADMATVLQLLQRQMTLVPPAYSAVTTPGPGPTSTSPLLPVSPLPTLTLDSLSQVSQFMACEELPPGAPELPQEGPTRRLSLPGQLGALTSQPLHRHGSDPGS
# Procedure, shortened: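 Concentration-response qHTS measuring drop in thallium-sensitive dye signal. U2OS cells carrying BacMam hERG; compound exposure ~10 min, then stimulation buffer and 2 min read at 1 sec intervals.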
# [10] = target: Bile acid receptor (Homo sapiens) (UniProt Q96RI1); assay: qHTS assay for small molecule agonists of farnesoid X receptor signaling (AID 588527); conditions: HEK293T FXR-UAS-bla, beta-lactamase ratio, 16 h; activation: hits give high values; also: series mostly up to about 77 µM
# Chain of Bile acid receptor (Homo sapiens) (Q96RI1 whole entry, looked up): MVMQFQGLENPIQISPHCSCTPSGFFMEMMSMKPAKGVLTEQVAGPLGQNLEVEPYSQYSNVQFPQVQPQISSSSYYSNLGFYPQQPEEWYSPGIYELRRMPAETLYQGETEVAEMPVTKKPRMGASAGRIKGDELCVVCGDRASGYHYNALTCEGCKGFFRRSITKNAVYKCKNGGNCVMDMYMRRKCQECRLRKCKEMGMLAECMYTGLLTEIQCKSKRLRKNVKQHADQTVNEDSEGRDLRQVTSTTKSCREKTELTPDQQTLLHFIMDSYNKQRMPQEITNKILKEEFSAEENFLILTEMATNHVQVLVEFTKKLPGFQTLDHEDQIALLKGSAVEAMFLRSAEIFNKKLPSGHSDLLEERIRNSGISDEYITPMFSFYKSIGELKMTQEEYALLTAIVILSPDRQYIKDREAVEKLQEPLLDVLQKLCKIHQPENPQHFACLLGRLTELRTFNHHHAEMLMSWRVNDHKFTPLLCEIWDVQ
# Procedure, shortened: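 Agonist-mode beta-lactamase reporter in GeneBLAzer FXR-UAS-bla HEK293T cells, titration up to 92 uM, 16 h exposure at 37 C, CCF4 fluorescence. Response scaled to DMSO (0%) and 100 uM chenodeoxycholic acid (100%), then Hill-fitted for EC50 and efficacy.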
Structure (SMILES),outcome [1],Potency [2],outcome [3],Potency [4],Potency [5],Potency [6],Potency [7],outcome [8],Potency [9],activation [10]
N[C@@H](Cc1ccc(O)c(I)c1)C(=O)O,inactive,inactive,inactive,inactive,inactive,inactive,inactive,,,
Nc1ccc(CCNc2ncnc3c2ncn3C2OC(CO)C(O)C2O)cc1 (configuration not stated),,inactive,inactive,inactive,inactive,inactive,inactive,,,
COC(=O)C(C)(N)Cc1ccc(O)cc1 (configuration not stated),,inactive,inactive,inactive,inactive,inactive,inactive,,,
Cc1cc2c(cc1Cl)N(C(=O)Nc1ccnc3ccccc13)CC2,inactive,inactive,inactive,inactive,inactive,inactive,inactive,,,
O=C(O)/C(=C/c1c(C(=O)O)[nH]c2cc(Cl)cc(Cl)c12)c1ccccc1,inactive,inactive,inactive,inactive,inactive,inactive,inactive,,,
N[C@@H](Cc1ccc(F)cc1)C(=O)O,,inactive,inactive,inactive,inactive,inactive,inactive,,,
CC(C)NCC(O)COc1ccc(CC(N)=O)cc1 (configuration not stated),,inactive,inactive,inactive,inactive,inactive,inactive,,,
N=C(N)c1ccccc1,inactive,inactive,inactive,inactive,inactive,inactive,inactive,inactive,inactive,
COC(=O)[C@H](NC(=O)c1cc(-c2ccccc2)nc2ccccc12)c1ccccc1,inactive,inactive,inactive,inactive,inactive,inactive,inactive,,,
NC(Cc1cccc(-c2ccccc2CP(=O)(O)O)c1)C(=O)O (configuration not stated),,inactive,inactive,inactive,inactive,inactive,inactive,,,
CN1C2CCC1CC(OC(=O)C(O)c1ccccc1)C2 (configuration not stated),,inactive,inactive,inactive,inactive,inactive,inactive,,,
O=C1C2C=CC=CC2=NC(=S)N1CCN1CCC(=C(c2ccc(F)cc2)c2ccc(F)cc2)CC1 (configuration not stated),,inactive,inactive,inactive,inactive,inactive,inactive,,,
CO/N=C(\C(=O)N[C@@H]1C(=O)N2C(C(=O)O)=C(CSc3nc(=O)c(O)nn3C)CSC12)c1csc(N)n1 (some centres not stated),,inactive,inactive,inactive,inactive,inactive,inactive,,,
NC(=O)c1ccccc1,,inactive,inactive,inactive,inactive,inactive,inactive,inactive,,0.288%
CCCCCC[C@@H]([C@@H](C)O)n1cnc2c(N)ncnc21,,inactive,inactive,inactive,inactive,inactive,inactive,,,
N[C@@H](Cc1cnc[nH]1)C(=O)O,inactive,inactive,inactive,inactive,inactive,inactive,inactive,,,
C[C@H](O)C(=O)C1=Nc2c(nc(N)[nH]c2=O)NC1,inactive,inactive,inactive,inactive,inactive,inactive,inactive,,,
COC(=O)C(N)Cc1ccc(Cl)cc1 (configuration not stated),,inactive,inactive,inactive,inactive,inactive,inactive,,,
Cc1nc2c(OCc3ccccc3)cccn2c1CC#N,inactive,inactive,inactive,inactive,inactive,inactive,inactive,,,
C[C@@H](NCCc1ccc(O)cc1)[C@@H](O)c1ccc(O)cc1,,inactive,inactive,inactive,inactive,inactive,inactive,,7.94 µM (active),
CCCCCCCCCCCCCCCCCCNC(=O)OCC(COP(=O)([O-])OCC[n+]1ccsc1)OC (configuration not stated),,inactive,inactive,inactive,inactive,inactive,inactive,,,
O=c1[nH]c2cc(C(F)(F)F)ccc2n1-c1cc(C(F)(F)F)ccc1O,inactive,inactive,inactive,inactive,inactive,inactive,inactive,,,
Cn1cnc2c(NCc3ccccc3)nc(NCCO)nc21,inactive,inactive,inactive,inactive,inactive,inactive,inactive,inactive,,
Oc1ccc(Cn2cc[nH]c2=S)cc1,inactive,inactive,inactive,inactive,inactive,inactive,inactive,inactive,,
NCCCCCCCCCCN,inactive,inactive,inactive,inactive,inactive,inactive,inactive,inactive,,
NC(N)=NC(N)=Nc1ccccc1,inactive,inactive,inactive,inactive,inactive,inactive,inactive,inactive,,
c1ccc(-c2ccccn2)nc1,inactive,inactive,inactive,inactive,inactive,inactive,inactive,inactive,,
NCCS(=O)O,inactive,inactive,inactive,inactive,inactive,inactive,inactive,inactive,,
CC(=O)N[C@@H](Cc1c[nH]c2ccccc12)C(=O)OCc1cc(C(F)(F)F)cc(C(F)(F)F)c1,inactive,inactive,inactive,inactive,inactive,inactive,inactive,inactive,,
